Screening data from PubChem.
An excerpt weighted towards active compounds, which were near 1.8% of everything screened.
Mcl1-Bid inh = Mcl-1/Bid binding inhibitors, primary screen, biochemical, TR-FRET, 1536-well; inhibition, % at 21.7 µM; Induced myeloid leukemia cell differentiation protein Mcl-1 (Homo sapiens), Q07820; TR-FRET Mcl-1/Bid-Dy647 peptide binding; actives 0.97% (n = 220,000);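 active = compounds that cut the binding signal by more than half at the single screening dose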;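 also: His-tagged Mcl-1 with europium anti-His antibody binding Bid BH3 peptide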
NOD2-RIPK2 inh = NOD2-RIPK2 binding disruptors in cells, primary screen, fluorescence, CHO cells, BLA complementation; Receptor-interacting serine/threonine-protein kinase 2 (Homo sapiens), O43353; inhibition, % at 4.98 µM; actives 0.38% (n = 360,000); CCF4 ratio; in the data active = inhibition above about 21%
TLR4-MyD88 BLA = inhibitors of TLR4-MyD88 association in cells, primary screen, cell-based, HeLa CL3-4, BLA complementation, FRET ratio. AID 861, 2007. inhibition, % at 8.4 µM. HeLa CL3-4 TLR4/MyD88 BLA complementation. Toll-like receptor 4 (Homo sapiens) + Myeloid differentiation primary response protein …. actives 0.18% (n = 200,000); in the data active = inhibition above about 25%
Target sequence (O00206 whole entry, looked up): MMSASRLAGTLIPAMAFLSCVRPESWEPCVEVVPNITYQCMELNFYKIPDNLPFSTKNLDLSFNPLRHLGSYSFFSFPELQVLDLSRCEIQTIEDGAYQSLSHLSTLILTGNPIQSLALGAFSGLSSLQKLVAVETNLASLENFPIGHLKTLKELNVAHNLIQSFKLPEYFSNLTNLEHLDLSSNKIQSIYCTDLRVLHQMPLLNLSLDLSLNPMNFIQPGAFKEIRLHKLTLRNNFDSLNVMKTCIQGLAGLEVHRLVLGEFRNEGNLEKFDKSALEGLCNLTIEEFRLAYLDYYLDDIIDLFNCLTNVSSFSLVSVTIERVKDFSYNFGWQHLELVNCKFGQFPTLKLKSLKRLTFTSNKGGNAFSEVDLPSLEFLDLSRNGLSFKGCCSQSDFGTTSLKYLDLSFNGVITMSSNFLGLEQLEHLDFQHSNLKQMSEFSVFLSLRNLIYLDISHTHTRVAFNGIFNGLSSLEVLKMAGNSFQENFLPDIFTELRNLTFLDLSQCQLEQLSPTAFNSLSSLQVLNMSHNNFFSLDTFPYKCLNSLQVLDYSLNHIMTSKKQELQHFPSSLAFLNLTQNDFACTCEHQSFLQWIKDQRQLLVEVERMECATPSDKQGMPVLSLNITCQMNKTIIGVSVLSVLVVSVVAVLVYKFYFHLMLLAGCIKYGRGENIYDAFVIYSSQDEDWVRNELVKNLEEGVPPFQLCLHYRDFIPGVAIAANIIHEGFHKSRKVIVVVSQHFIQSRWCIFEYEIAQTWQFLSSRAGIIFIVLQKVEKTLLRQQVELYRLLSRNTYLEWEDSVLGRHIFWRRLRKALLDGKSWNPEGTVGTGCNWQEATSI
Target sequence (Q99836 whole entry, looked up): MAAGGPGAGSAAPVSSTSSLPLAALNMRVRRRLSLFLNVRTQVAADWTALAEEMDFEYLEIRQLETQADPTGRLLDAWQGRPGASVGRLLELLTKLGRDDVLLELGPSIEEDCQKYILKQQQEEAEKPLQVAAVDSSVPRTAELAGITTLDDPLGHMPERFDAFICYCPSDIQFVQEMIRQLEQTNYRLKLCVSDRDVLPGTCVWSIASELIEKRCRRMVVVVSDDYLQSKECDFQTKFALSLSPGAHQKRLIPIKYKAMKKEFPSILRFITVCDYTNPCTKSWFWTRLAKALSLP
Bim-Mcl-1 = inhibitors of Bim peptide binding to Mcl-1, primary screen, biochemical, bead-based flow cytometry, multiplex; Bim peptide-Mcl-1 binding; inhibition, % at 10 µM; actives 0.1% (n = 190,000); AID 1009, 2008; in the data active = inhibition above about 40%
Mcl1-Noxa inh = Mcl-1/Noxa binding inhibitors, primary screen, biochemical, TR-FRET, 1536-well; actives 1.5% (n = 220,000); inhibition, % at 21.7 µM; AID 1022, 2008; Induced myeloid leukemia cell differentiation protein Mcl-1 (Homo sapiens), Q07820; TR-FRET Mcl-1/Noxa peptide binding, 2 h;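 active = compounds that cut the protein-peptide binding signal by more than 50% relative to plate controls in a single-dose test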;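 also: His-tagged Mcl-1 with rhodamine Noxa BH3 peptide and terbium anti-His antibody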
TLR9-MyD88 block = inhibitors of TLR9-MyD88 association in cells, primary screen, cell-based, CHO, BLA complementation, fluorescence; Toll-like receptor 9 (Homo sapiens) + Myeloid differentiation primary response protein …; CCF4 FRET ratio; inhibition, % at 4.98 µM; actives 0.21% (n = 340,000);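 active = inhibition above the mean over all tested compounds plus 3 SD, cut at about 21% in these data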
TLR4-MyD88 conf = TLR4-MyD88 association inhibitors, retest, confirmation, cell-based, HeLa CL3-4, BLA complementation, FRET ratio | shares compounds with TLR4-MyD88 BLA | CCF4 FRET ratio | inhibition, % at 8.4 µM | actives 50% (n = 350);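 active = mean inhibition across three repeat runs above about 25% carried over from the earlier screen, limit read from the data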
BLA inhibitor ct = beta-lactamase inhibition flagged in TLR4-MyD88 counter-screen; inhibition, % at 8.4 µM; actives 63% (n = 350); shares compounds with TLR4-MyD88 BLA; HeLa BLA reporter, CCF4 FRET ratio; AID 1237;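 active = mean inhibition over three repeats above about 26% taken from the earlier screen, limit read from the data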;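 also: HeLa cells stably expressing beta-lactamase reporter as counterscreen for TLR4-MyD88 inhibitors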
Of the large screens only hits and unclear results are named; the others gave an inactive call (follow-up assays come after a bar, where shown).

COc1ccc(CNC(=O)N2[C@H]3CC[C@@H]2C=C(c2ccc(F)cc2OCc2ccccc2)C3)cc1OC	none (no result: Mcl1-Bid inh, TLR4-MyD88 BLA, Bim-Mcl-1, Mcl1-Noxa inh)
CCOC(=O)Cc1csc(NC(=O)Cc2cccs2)n1	TLR4-MyD88 BLA 26.2 | TLR4-MyD88 conf inactive | BLA inhibitor ct inactive
COc1cc(/C=C(/C#N)c2nc3ccccc3[nH]2)ccc1OCC(=O)Nc1ccccc1C	Mcl1-Bid inh 67.4, TLR4-MyD88 BLA 82.6 | TLR4-MyD88 conf 80.1 | BLA inhibitor ct 106.8
CCN(CC)c1ccc(/C=C/c2nc3ccccc3s2)cc1	TLR4-MyD88 BLA 56.4 (no result: NOD2-RIPK2 inh, TLR9-MyD88 block) | TLR4-MyD88 conf 48.0 | BLA inhibitor ct 75.7
Cc1ccc(C)c(NC(=O)CCN2CCCCC2)c1	none (no result: Mcl1-Bid inh, TLR4-MyD88 BLA, Bim-Mcl-1, Mcl1-Noxa inh)
O=C(O)COc1c(-c2ccccc2)oc2ccccc2c1=O	none
O=S(=O)(Nc1cc2nc3ccccc3nc2n1Cc1ccccc1)c1ccc(Cl)cc1	NOD2-RIPK2 inh 43.8, TLR4-MyD88 BLA 36.4 | TLR4-MyD88 conf 33.0 | BLA inhibitor ct 65.6
Cc1cccc(/C=C2\Oc3cc(OS(C)(=O)=O)ccc3C2=O)c1	none
CC(C)N(c1ccccc1)c1ccc(NC(=O)COC(=O)CCN2C(=O)c3cccc([N+](=O)[O-])c3C2=O)cc1	TLR4-MyD88 BLA 25.1 | TLR4-MyD88 conf inactive | BLA inhibitor ct inactive
Cc1sc(NC(=O)c2ccccc2)c(C(=O)c2ccccc2)c1C	none
CN(C)c1ccc(/C=N/NC(=O)COc2ccccc2)cc1	none
COC(=O)c1ccc(-c2sc3nc(N4CCOCC4)c4c(c3c2N)CCCC4)o1	TLR4-MyD88 BLA 27.5 (no result: NOD2-RIPK2 inh, TLR9-MyD88 block) | TLR4-MyD88 conf inactive | BLA inhibitor ct 51.9
COc1ccc(C2NC(=O)NC(O)(C(F)(F)F)C2C(=O)c2ccc(F)cc2)cc1 (stereo not drawn)	none
CCCCC(=O)Nc1sc2c(c1C(=O)OCC)CCC(C=O)=C2Cl	TLR4-MyD88 BLA 26.1 | TLR4-MyD88 conf 38.3 | BLA inhibitor ct 45.4
Cn1c(Cl)cnc1C1CC(=O)c2cc(Cl)ccc2O1 (stereo not drawn)	TLR4-MyD88 BLA 26.9 | TLR4-MyD88 conf inactive | BLA inhibitor ct inactive
CC1CCCCC1NC(=O)COC(=O)c1c2c(nc3ccccc13)/C(=C/c1ccco1)CC2 (stereo not drawn)	TLR4-MyD88 BLA 60.6, Mcl1-Noxa inh 51.9 | TLR4-MyD88 conf 49.2 | BLA inhibitor ct 85.1
c1cc2c(cc1C1CCCCC1)c1c3n2CCN=C3CCC1	TLR4-MyD88 BLA 26.8 | TLR4-MyD88 conf inactive | BLA inhibitor ct 41.5
CCOC(=O)c1c(NC(=O)CSc2nc3cc(Cl)ccc3c(=O)n2Cc2ccco2)sc(C(=O)N(C)C)c1C	none
CCOC(=O)c1c(NC2=NS(=O)(=O)c3ccccc32)sc2c1CCC(C)C2 (stereo not drawn)	TLR4-MyD88 BLA 51.9 | TLR4-MyD88 conf inactive | BLA inhibitor ct inactive
Nc1cccc2c(=O)c3ccccc3[nH]c12	none (no result: Mcl1-Bid inh, TLR4-MyD88 BLA, Bim-Mcl-1, Mcl1-Noxa inh)
COc1ccccc1-c1nnc(NC(=O)C(C)C)s1	TLR4-MyD88 BLA 27.3 | TLR4-MyD88 conf inactive | BLA inhibitor ct inactive
CNC(=O)CS(=O)CC(=O)Nc1cc(OCCOC)c(Cl)cc1Cl (stereo not drawn)	none
COc1cc(/C=N/Nc2nc3ccccc3[nH]2)ccc1O	none
O=C(Cn1cc(C(F)(F)F)cc(Cl)c1=O)NC1CCS(=O)(=O)C1 (stereo not drawn)	none (no result: Mcl1-Bid inh, TLR4-MyD88 BLA, Bim-Mcl-1, Mcl1-Noxa inh)
O=C(COC(=O)c1c2c(nc3ccccc13)/C(=C/c1ccco1)CC2)NC1CCCC1	TLR4-MyD88 BLA 45.1, Mcl1-Noxa inh 98.3 | TLR4-MyD88 conf 44.5 | BLA inhibitor ct 69.1
O=C1CNC(=O)/C1=C\N1CCCCC1	TLR4-MyD88 BLA 28.9 | TLR4-MyD88 conf inactive | BLA inhibitor ct inactive
COc1cccc(/C=N/NC(=O)c2ccncc2)c1OC(=O)c1ccc(Br)cc1	none (no result: Mcl1-Bid inh, TLR4-MyD88 BLA, Bim-Mcl-1, Mcl1-Noxa inh)
O=C(N/N=C/c1cc(Cl)ccc1O)C(=O)Nc1ccccc1OC(F)(F)C(F)F	TLR4-MyD88 BLA 26.8 | TLR4-MyD88 conf inactive | BLA inhibitor ct inactive
CC(C)(C)c1ccc(-n2nc(C#N)c(Cl)cc2=O)cc1	NOD2-RIPK2 inh 71.6, TLR4-MyD88 BLA 42.2 (no result: TLR9-MyD88 block) | TLR4-MyD88 conf 30.3 | BLA inhibitor ct inactive
O=C1COc2ccc(C(=O)COC(=O)c3cnc(Cl)c(Cl)c3)cc2N1	TLR4-MyD88 BLA 28.1 | TLR4-MyD88 conf 26.6 | BLA inhibitor ct inactive
O=c1c2ccccc2nc(/C=C/c2c[nH]c3ccccc23)n1CCO	TLR4-MyD88 BLA 26.2 | TLR4-MyD88 conf inactive | BLA inhibitor ct inactive
CCCCCCCn1c2c(c(=N)c3ccccc31)CCC2	TLR4-MyD88 BLA 27.8 | TLR4-MyD88 conf 30.1 | BLA inhibitor ct 34.1
Cc1c(Nc2cc(N3CCOCC3)c3nonc3c2[N+](=O)[O-])c(=O)n(-c2ccccc2)n1C	none (no result: NOD2-RIPK2 inh, TLR9-MyD88 block)
C=CCOc1nc(-c2ccncc2)nc2ccccc12	TLR4-MyD88 BLA 25.5 | TLR4-MyD88 conf inactive | BLA inhibitor ct inactive
COc1ccc(N2CCN(C(=O)NC3CCCCC3)CC2)cc1	none
CCN(CC(=O)Nc1ccc2c(c1)OCCO2)S(=O)(=O)c1ccc(F)cc1	none (no result: Mcl1-Bid inh, TLR4-MyD88 BLA, Bim-Mcl-1, Mcl1-Noxa inh)
CCCCCn1nc(-c2ccccc2)c2nc3ccccc3nc21	TLR4-MyD88 BLA 44.1 | TLR4-MyD88 conf 51.5 | BLA inhibitor ct 62.6
Cc1nc2c(OCc3ccccc3)cccn2c1N(C)C(=O)C1CCCCC1	none (no result: Mcl1-Bid inh, TLR4-MyD88 BLA, Bim-Mcl-1, Mcl1-Noxa inh, TLR9-MyD88 block)
Cc1ccc(C)c(N2C(=N)S/C(=C\c3ccc(-c4ccccc4C(=O)O)o3)C2=O)c1	TLR4-MyD88 BLA 26.1 | TLR4-MyD88 conf inactive | BLA inhibitor ct inactive
O=C(NC(=S)Nc1ccc2oc(=O)ccc2c1)c1cccc(Cl)c1	none (no result: Mcl1-Bid inh, TLR4-MyD88 BLA, Bim-Mcl-1, Mcl1-Noxa inh)
CC1(C(=O)NS(=O)(=O)C2CC2)CCCN(C(=O)c2ccccc2)C1 (stereo not drawn)	none (no result: Mcl1-Bid inh, TLR4-MyD88 BLA, Bim-Mcl-1, Mcl1-Noxa inh, TLR9-MyD88 block)
COc1cc(S(=O)(=O)n2cnc3ccccc32)ccc1Br	none (no result: Mcl1-Bid inh, TLR4-MyD88 BLA, Bim-Mcl-1, Mcl1-Noxa inh)
COc1cc(/C=C(/C#N)c2nc3ccccc3[nH]2)ccc1OCC(=O)Nc1ccccc1C(C)C	Mcl1-Bid inh 59.4, TLR4-MyD88 BLA 76.8 | TLR4-MyD88 conf 79.6 | BLA inhibitor ct 112.9
